This note sets out measurements from PubChem BioAssay (NCATS).

Records with an inconclusive call do not appear. Active and inactive are the calls of the source. Calls follow the shape of the dose curve; as a rule, active = well fitted inhibition curve with a large enough effect; inconclusive = small, poorly fitted or top-dose-only effect; inactive = flat fitted curve, though single readings scatter.

Holding throughout (assay): qHTS profiling for inhibitors of Plasmodium falciparum proliferation (AID 504749); also: nearly all actives have a fitted effect of over 60% in size
What all share (conditions): P. falciparum in erythrocytes, SYBR Green DNA, 72 h; series mostly up to 28.7 µM
Background: Quantitative high-throughput screening tests each substance at several concentrations.

The test system of one experiment is N140. The method, boiled down: (§1)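 Readout was DNA-dye fluorescence from lysed cultures, ex 485/em 535 nm. Parasitized red cells had grown 72 h with compound; data scaled between 0.29 uM artemisinin and DMSO wells and corrected using vehicle-only plates.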
The test system of another experiment is P93_24. The method, boiled down:
as §1

In a further experiment the test system is P94_40. The method, boiled down: as §1
The subject of a further experiment is PAD. The method, boiled down: as §1
The test system of another experiment is PC15. The method, boiled down: as §1
A further experiment deals with PC26. The method, boiled down:
as §1

For a further experiment, the system named is PC49. The method, boiled down: as §1
For the next experiment, the system named is SC27B. The method, boiled down: as §1
Another experiment concerns TAB109. The method, boiled down: as §1
Another experiment relates to TAB113. The method, boiled down:
as §1
Potency is read from the fitted curve at half-maximal effect.

Consider `COC(=O)[C@H]1[C@H]2C[C@@H]3c4[nH]c5ccccc5c4CCN3C[C@H]2C[C@@H](OC(=O)c2cc(OC)c(OC)c(OC)c2)[C@@H]1OC`, for which the Potency is 199 nM (active) in the experiment with N140; 126 nM (active) with P93_24; 316 nM (active) in the experiment with P94_40; 251 nM (active) in the experiment with PAD; 447 nM (active) in the experiment with PC15; 269 nM (active) in the experiment with PC26. Besides, the Potency with PC49 is 251 nM (active); in the experiment on SC27B, 355 nM (active); in the experiment with TAB109, 398 nM (active); in the experiment on TAB113 it was 282 nM (active).

For the compound `O=S(=O)(O)O`, the Potency result with N140, in the experiment on P93_24, in the experiment on P94_40, with PAD, with PC15 and in the experiment on PC26 was “inactive” each time. Besides, the Potency result with SC27B, with TAB109 and in the experiment with TAB113 was “inactive” in each case.

With `CCCCCCCCCCCC[n+]1ccc2ccccc2c1`, the Potency is 708 nM (active) in the experiment on N140; 631 nM (active) with P93_24; 891 nM (active) in the experiment with P94_40; 2000 nM (active) in the experiment with PAD; 2240 nM (active) in the experiment on PC15; 953 nM (active) in the experiment on PC26. Besides, the Potency in the experiment with SC27B was 1410 nM (active); with TAB109, 631 nM (active); in the experiment with TAB113, 1000 nM (active).

Regarding `Cc1cn([C@H]2C[C@H](O)[C@@H](CO)O2)c(=O)[nH]c1=O`, the Potency result in the experiment with N140, in the experiment on P93_24, in the experiment with P94_40, with PAD, with PC15 and in the experiment on PC26 was “inactive” each time. In addition, the Potency entry with PC49, in the experiment with SC27B, in the experiment on TAB109 and in the experiment with TAB113 was “inactive” throughout.

For the compound `COCC(=O)Nc1cc(Sc2ccccc2)ccc1N=C(NC(=O)OC)NC(=O)OC`, the Potency entry in the experiment with N140, with P93_24, in the experiment with P94_40, in the experiment on PAD, in the experiment with PC15 and in the experiment with PC49 was “inactive” in each case. The Potency entry in the experiment with SC27B, with TAB109 and with TAB113 was “inactive” in each case.

With `CCCCCC(CC)COC(=O)CC(C(=O)OCC(CC)CCCC)S(=O)(=O)O` (configuration not stated), the Potency entry with N140, with P93_24, in the experiment on P94_40, in the experiment on PAD, in the experiment on PC15 and in the experiment with PC49 was “inactive” throughout. The Potency result in the experiment on SC27B, in the experiment on TAB109 and in the experiment with TAB113 was “inactive” throughout.

For `CCOC(=O)C1=CC2(CC)CCCN3CCc4c(n1c1ccccc41)C32` (configuration not stated), the Potency was 8910 nM (active) in the experiment on N140; 7940 nM (active) with P93_24; 12600 nM (active) with P94_40; 11200 nM (active) in the experiment on PAD; 11200 nM (active) in the experiment with PC15; 10000 nM (active) in the experiment on SC27B. The Potency was 7940 nM (active) in the experiment on TAB109 and 11200 nM (active) in the experiment with TAB113.

`CC(C)(C)C(=O)OCOC(=O)[C@@H]1N2C(=O)[C@@H](N=CN3CCCCCC3)[C@H]2SC1(C)C`: the Potency result in the experiment with N140, in the experiment on P93_24, in the experiment on P94_40, with PAD, in the experiment on PC15 and in the experiment on PC49 was “inactive” each time. Besides, the Potency entry with SC27B, with TAB109 and in the experiment with TAB113 was “inactive” throughout.

For the compound `O=C(O)CCC(=O)C(=O)O`, the Potency entry in the experiment with N140, with P93_24, in the experiment on P94_40, in the experiment with PAD, in the experiment on PC15 and with PC26 was “inactive” throughout. Moreover, the Potency result in the experiment on PC49, in the experiment with SC27B, in the experiment on TAB109 and with TAB113 was “inactive” each time.

`CCOC(C)=O`: the Potency entry with N140, in the experiment with P93_24, in the experiment on P94_40, in the experiment on PAD, in the experiment on PC15 and with PC26 was “inactive” throughout. The Potency entry in the experiment with PC49, with SC27B, in the experiment on TAB109 and with TAB113 was “inactive” throughout.

As to `CO[C@H](C(=O)[C@@H](O)[C@@H](C)O)C1Cc2cc3cc(O[C@H]4C[C@@H](O[C@H]5C[C@@H](O)[C@H](O)[C@@H](C)O5)[C@@H](O)[C@@H](C)O4)c(C)c(O)c3c(O)c2C(=O)[C@H]1O[C@H]1C[C@@H](O[C@H]2C[C@@H](O[C@H]3C[C@](C)(O)[C@H](O)[C@@H](C)O3)[C@H](O)[C@@H](C)O2)[C@H](O)[C@@H](C)O1` (some centres not stated), the Potency in the experiment with N140 is 126 nM (active); in the experiment on P93_24, 112 nM (active); in the experiment on P94_40, 112 nM (active); in the experiment with PAD, 158 nM (active); in the experiment on PC15, 316 nM (active); in the experiment on PC26, 3010 nM (active). In addition, the Potency in the experiment on PC49 was 708 nM (active); in the experiment on SC27B, 126 nM (active); in the experiment on TAB109, 141 nM (active); with TAB113, 89.1 nM (active).

Take `CCCCCCCCCCCCCC[n+]1ccc(C)cc1`: the Potency with N140 was 7080 nM (active); in the experiment with P93_24, 3550 nM (active); with P94_40 it was 4470 nM (active); with PAD it was 3550 nM (active); with PC15, 4470 nM (active); in the experiment on PC26 it was 4780 nM (active). The Potency with SC27B is 3980 nM (active); in the experiment with TAB109, 2240 nM (active); in the experiment with TAB113 it was 3980 nM (active).

In the case of `O=C(O)CN(CCN(CC(=O)O)CC(=O)O)CC(=O)O`, the Potency entry in the experiment on N140, in the experiment on P93_24, in the experiment on P94_40, in the experiment on PAD, with PC15 and in the experiment on PC26 was “inactive” in each case. The Potency result in the experiment with PC49, in the experiment with SC27B, with TAB109 and in the experiment with TAB113 was “inactive” throughout.

Regarding `C#CCOc1ccc2c(C)cc(=O)oc2c1`, the Potency result with N140, in the experiment with P93_24, in the experiment with P94_40, with PAD, in the experiment with PC15 and with PC26 was “inactive” each time. The Potency entry in the experiment with PC49, with SC27B, in the experiment with TAB109 and in the experiment on TAB113 was “inactive” in each case.

In the case of `O=C1C(=O)c2ncccc2-c2cccnc21`, the Potency in the experiment with N140 is 1260 nM (active); with P93_24, 891 nM (active); in the experiment with P94_40, 794 nM (active); with PAD it was 794 nM (active); with PC15, 891 nM (active); in the experiment with PC26 it was 1070 nM (active). Further, the Potency in the experiment on PC49 was 3550 nM (active); with SC27B it was 2820 nM (active); with TAB109, 1000 nM (active); with TAB113 it was 1780 nM (active).

Take `CC1(C)C(C=C(Cl)Cl)C1C(=O)OCc1cccc(Oc2ccccc2)c1` (configuration not stated): the Potency result with N140, in the experiment with P93_24, in the experiment on P94_40, with PAD, in the experiment on PC15 and in the experiment with PC26 was “inactive” in each case. The Potency entry with PC49, in the experiment with SC27B, in the experiment with TAB109 and in the experiment with TAB113 was “inactive” each time.

On to `CCOc1ccc2c(c1)C(C)=CC(C)(C)N2`, for which the Potency entry with N140, with P93_24, in the experiment on P94_40, with PAD, in the experiment on PC15 and in the experiment with PC26 was “inactive” each time. The Potency result in the experiment with PC49, with SC27B, in the experiment with TAB109 and in the experiment with TAB113 was “inactive” each time.

Take `Cc1ccccc1OCC(O)CNCCOc1ccc(C(N)=O)cc1` (configuration not stated): the Potency entry in the experiment on N140, with P93_24, in the experiment on P94_40, in the experiment on PAD, with PC15 and with PC26 was “inactive” in each case. Moreover, the Potency result in the experiment with PC49, in the experiment with SC27B, in the experiment on TAB109 and with TAB113 was “inactive” in each case.
